Measured values reported in publication PMC4552634, “A New Set of Chemical Starting Points with Plasmodium falciparum Transmission-Blocking Potential for Antimalarial Drug Discovery” (PLoS ONE, 2015).
Screen size: about 13,000 compounds; about 3,200 (25%) showed an effect of 50% or more. The list shows a part of the results.

Test system: P. falciparum stage V gametocytes
Set-up: BacTiter-Glo ATP luminescence viability of purified stage V gametocytes in 384-well plates, per cent inhibition versus DMSO
Conditions: 48 h, 5 µM; inhibitor

SMILES	% Inhibition [%]
Cc1cc(OCCCN2CCCC2)ccc1NC(=O)COc1ccc(Cl)cc1C(=O)c1cc(C#N)cc(C(F)(F)F)c1 [TCMDC-138904]	58.86
Cc1ccccc1CNc1noc(-c2sccc2Br)n1 [TCMDC-134183]	-16.29
O=c1[nH]c(NCCCCCN2CCC(c3c[nH]c4ccccc34)CC2)ncc1Cc1ccc(Cl)c(Cl)c1 [TCMDC-139189]	16.9
CCCCN1CCN(c2cc(NS(=O)(=O)c3cccc(C(=O)Nc4ccc(C(F)(F)F)cc4)c3)ccc2OC)CC1 [TCMDC-141779]	-16.75
O=S(=O)(NCCN1CCCC1)c1ccc(-c2ccc(CNCc3ccsc3)cc2)cc1F [TCMDC-132288]	40.86
O=C(CCn1c2ccccc2c2ccccc21)NN=Cc1ccco1 [TCMDC-125735]	-6.333
CC(C)(O)CC(C)(C)c1cc(Cl)ccc1O [TCMDC-131708]	-16.74
O=C(Nc1cccc(Cl)c1)N[C@H]1CCN(Cc2ccc(OCCCN3CCCCC3)cc2)C1 [TCMDC-141788]	103.5
CC(=O)Nc1ncc(C(=O)Nc2ccc(-c3cccc(-c4nc5ccc(F)cc5[nH]4)c3)cc2)s1 [TCMDC-136912]	21.3
O=C(N[C@H]1CCN(Cc2ccc(OC3CCN(Cc4ccccc4)CC3)c(Br)c2)C1)c1ccc(Cl)c(Cl)c1 [TCMDC-140286]	18.35
CCCNCc1ccc(-c2ccc(CN(Cc3cnc(C)cn3)C(=O)CC#N)cc2)nc1 [TCMDC-141527]	78.38
CC(C)c1ccc(NC(=O)c2cccc(CN3CCCN(Cc4cccc(C#N)c4)CC3)c2)cc1 [TCMDC-135975]	18.13
Cc1cc(CNCCCCCNCc2cccc([N+](=O)[O-])c2)ccc1O [TCMDC-140410]	42.39
Cc1cccc2nc(-c3ccc(-c4ccc(CN5CCN(c6ccc(C#N)cn6)CC5)cc4)s3)[nH]c12.O=C(O)C(F)(F)F [TCMDC-133116]	1.839
O=C(Nc1ccc(Cl)c(Cl)c1)N1CCC(CNCc2cccc([N+](=O)[O-])c2)CC1 [TCMDC-141279]	18.17
N#Cc1ccc(-c2ccc(C(=O)NCCCCN3CCC(c4ccncc4)CC3)cc2)cc1 [TCMDC-135811]	-0.7108
Cc1ccccc1C1CCN(C2CCC(NC(=O)c3ccc(-c4cc(C(F)(F)F)nn4C)s3)CC2)CC1 (stereo not drawn) [TCMDC-134107]	-22.15
Cc1nnc(-c2ccc3ccccc3c2)c2cn(-c3cccc([N+](=O)[O-])c3)nc12 [TCMDC-138592]	4.043
Cc1ccc(C(=O)Nc2ccc(Nc3ccnc4cc(-c5ccncc5)ccc34)cc2O)cc1 [TCMDC-138294]	-17.41
COc1ccc2nccc([C@@H](O)CN3CCC(NS(=O)(=O)c4cc5c(cc4Cl)SCC(=O)N5)CC3)c2c1 [TCMDC-141159]	4.839
O=C(NCCN1CCCC1)c1cccc(-c2ccc(-c3nc4ccc(C(F)(F)F)cc4[nH]3)cc2)c1 [TCMDC-132322]	-42.59
Cc1cccc2nc(-c3cccc(-c4ccc(CNCCc5ccncc5)cc4)c3)[nH]c12.O=C(O)C(F)(F)F [TCMDC-132846]	-3.628
Cc1ccc(/C=C/C(=O)NCCCCCN2CCN(C(=O)Nc3ccc(Cl)c(C(F)(F)F)c3)CC2)cc1 [TCMDC-136099]	10.82

SMILES	% Inhibition [%]
O=c1cc(NCCCNCc2cc(F)cc(C(F)(F)F)c2)[nH]c2ccccc12 [TCMDC-139726]	25.21
CCOC(=O)c1cc(C(=O)NCCCCN2CCC(c3cn(C)c4ccccc34)CC2)ccc1-c1ccc(C(F)(F)F)cc1 [TCMDC-138751]	1.206
O=C(Cc1ccc(Cl)cc1)Nc1cc(Cl)ccc1Cn1cnc(N2CCNCC2)cc1=O [TCMDC-134317]	-8.964
COc1cc(Nc2ncnc3cc(OC)c(OC)cc23)cc([N+](=O)[O-])c1 [TCMDC-138138]	82.08
CC(=O)c1cccc2[nH]c(C(=O)NC3CCC(CCN4CCc5ccc(C#N)cc5C4)CC3)cc12 (stereo not drawn) [TCMDC-139218]	4.712
CCN(CC)CCN(CCN(CC)CC)c1ccc2c(c1)Sc1c(Cl)ccc(Cl)c1S2 [TCMDC-137934]	63.92
CCc1cn2c3c(cc(C(=O)N[C@@H](Cc4ccccc4)[C@H](O)CNCc4ccccc4)cc13)N(C)S(=O)(=O)CC2 [TCMDC-135883]	74.56
CSc1cccc(NC(=O)c2cc3ccccc3oc2=O)c1 [TCMDC-123616]	19.07
CN1CCN(c2nsc3ccc(-c4ccc(NC(=O)Nc5cc(C(F)(F)F)ccc5F)cc4)cc23)CC1 [TCMDC-133435]	89.92
COc1ccc(CCn2c(=N)c(C(=O)NCc3cccnc3)cc3c(=O)n4cccc(C)c4nc32)cc1 [TCMDC-124470]	92
CCCC(=O)NC(NC(=S)Nc1ccc([N+](=O)[O-])cc1)C(Cl)(Cl)Cl (stereo not drawn) [TCMDC-125817]	27.07
COc1ccc(NC(=O)N2CCN(CCCCCNC(=O)/C=C/c3ccc(C(F)(F)F)cc3)CC2)cc1Cl [TCMDC-136097]	-39.25
NCc1ccc(CNCc2cccc(-c3cccc(-c4nc5ccccc5[nH]4)c3)c2)cc1 [TCMDC-132817]	74.49
COc1ccc(CNC(=O)Nc2cc3cc(-c4ccc(CN(C)C)cc4)ccc3n3c(C)nnc23)cc1 [TCMDC-136719]	118
CC(=O)Oc1c(Cl)c(C)nc(C)c1-c1ccc(Oc2ccc(OC(F)(F)F)cc2)cc1 [TCMDC-137385]	74.48
O=C(NCC1COc2ccccc2O1)c1cnc2c(c1)nc(-c1cnc(-c3ccccc3)[nH]1)n2CCSCc1c(F)cccc1Cl (stereo not drawn) [TCMDC-139692]	12.96
CC1(C)N=C(N)N=C(N)N1CCc1ccccc1 [TCMDC-125516]	9.542
CN(C)c1cccc(NC(=O)N[C@H]2N=C(c3ccccc3)c3ccccc3N(CC(=O)N3CCCC3)C2=O)c1 [TCMDC-131987]	37.26
CO/C(=C\C=C\c1cc2cc(Cl)c(Cl)cc2[nH]1)C(=O)NCCCN1CCCC[C@H]1C [TCMDC-139058]	98.53
COc1ccc(CCn2c(=N)c(C(=O)NC3CCCC3)cc3c(=O)n4ccccc4nc32)cc1 [TCMDC-124552]	4.624
COC(=O)c1cccc(NC(=O)NC2CCN(c3ccnc(Nc4ccc(OC)cc4)n3)C2)c1 (stereo not drawn) [TCMDC-133618]	-6.04
CCNc1cc(C(=O)N[C@@H](Cc2ccccc2)[C@H](O)CNC(C)(C)CC(C)(C)C)c(F)c(N2CCCCS2(=O)=O)c1 [TCMDC-135166]	-2.474
